Source: PubChem (National Center for Advancing Translational Sciences (NCATS))
Most compounds without a hit are left out; they make up all but 21% or so of the library.
Shiga inhibitor – A qHTS for Small Molecule Inhibitors of Shiga Toxin | 290,000 compounds, 9.2% hits | inhibition, % at 38.7 µM | AID 2315, 2010 | Vero cells, Shiga toxin protein synthesis inhibition reporter; in the data active = inhibition mostly above about 28%, no sharp cut-off; inactive = mostly below about 43%; note: 0% is about no effect
Cycloheximide cs – Cycloheximide Counterscreen for Small Molecule Inhibitors of Shiga Toxin | cell reporter, cycloheximide protein synthesis inhibition counterscreen | max response, % | 300,000 compounds, 12% hits | AID 2314, 2010; in the data active = max response mostly above about 13%, no sharp cut-off; inactive = mostly below about 14%; note: read at 38.3 µM for the half of the compounds with a filed dose; 0% is about no effect
Pf growth 48h – Primary qHTS for delayed death inhibitors of the malarial parasite plastid, 48 hour incubation; P. falciparum luciferase growth in erythrocytes, 48 h; Potency, µM (series often up to 28.7 µM), without a hit: top-dose activity change, negative = inhibition, actives largely listed as inhibitors; 310,000 compounds, 5.9% hits; note: potency is the fitted concentration of half-maximal effect; % is set by controls: 0 for no effect and ±100 for the full control effect
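Cell-based growth assay: transgenic P. falciparum expressing firefly luciferase, cultured in red cells within RPMI 1640 containing 0.5% w/v Albumax, 24 mM bicarbonate and gentamycin. A drop in luciferase activity indicates inhibition.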
NS1 inh – qHTS Assay for Inhibitors of Influenza NS1 Protein Function; AID 2326, 2010; 270,000 compounds, 0.4% hits; Potency, µM (titrated, usually from 46.1 µM), for inactives: at the highest dose activity, positive = more growth; calls by dose curve; note: potency is the fitted concentration of half-maximal effect; actives are rising curves; nearly all actives have a fitted effect of over 50% in size
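In this qHTS, NS1 from influenza A is expressed in budding yeast, where it slows growth. Cells are switched from glucose to 2% galactose medium (pH 6.0, -URA), treated with compound, and growth recovery is read at OD600.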
Pf growth 96h – Primary qHTS for delayed death inhibitors of the malarial parasite plastid, 96 hour incubation. P. falciparum luciferase reporter growth, 96 h. Potency, µM (doses to about 28.7 µM), without a hit: at the top dose activity change, negative = inhibition, most hits filed as inhibitors. 320,000 compounds, 6.9% hits. AID 504834, 2011; note: potency is the fitted concentration of half-maximal effect; % is set by controls: 0 for no effect and ±100 for the full control effect
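Cell-based qHTS: luciferase-tagged P. falciparum in erythrocytes (2% hematocrit, 0.05% parasitemia final) incubated with compounds for 96 hours, 37 C, 5% CO2; luciferase detection reagent then added and luminescence measured.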
Numbers without * were called inactive; [ ] = remark or other dose. Unless noted, calls come from the whole dose curve; as a rule, active = well fitted inhibition curve with a large enough effect; inconclusive = small, poorly fitted or top-dose-only effect, or another doubt; inactive = no such curve, though single readings can be large or run the other way.

O=C(NCc1cccs1)C1CC(=O)N(c2ccc(Cl)cc2)C1 (stereo unspecified) was read as Shiga inhibitor 23, Cycloheximide cs 21, Pf growth 48h 20%, NS1 inh -2% and Pf growth 96h 28%.
`C(=N\Nc1nc(-c2cccnc2)nc2ccccc12)/c1ccccc1` gave Shiga inhibitor 50*, Cycloheximide cs 23*, Pf growth 48h inconclusive, NS1 inh 13% and Pf growth 96h -22%.
Screening CN(Cc1c(C(=O)N/N=C/c2cccc(O)c2)nnn1-c1nonc1N)c1ccccc1 returned Shiga inhibitor -13, Cycloheximide cs -9, Pf growth 48h 11%, NS1 inh -4% and Pf growth 96h 53%.
Screening O=[N+]([O-])c1ccc(CCNc2cccc3ccccc23)c([N+](=O)[O-])c1 returned Shiga inhibitor -5, Cycloheximide cs -3, Pf growth 48h -2%, NS1 inh 15% and Pf growth 96h inconclusive.
For Cc1cccc(-c2cc3nc(C)c(C)c(NCCCn4ccnc4)n3n2)c1 the results were Shiga inhibitor 27, Cycloheximide cs 16, Pf growth 48h 1.7µM*, NS1 inh -3% and Pf growth 96h inconclusive.
CCOc1cc(CNn2cnnc2SCC(=O)NC(C)(C)C)ccc1OCC(=O)NC(C)(C)C was read as Shiga inhibitor 14, Cycloheximide cs -2, Pf growth 48h -29%, NS1 inh 4% and Pf growth 96h 7%.
CC(=O)Nc1ccc(N/C=C/C(=O)c2ccc(Br)cc2)cc1 was read as Shiga inhibitor 4, Cycloheximide cs -2, Pf growth 48h 93%, NS1 inh 10% and Pf growth 96h 29%.
O=C1C(=O)N(Cc2cccnc2)C(c2cccc(O)c2)/C1=C(\O)c1ccc2c(c1)OCCO2 (stereo unspecified) was read as Shiga inhibitor 74*, Cycloheximide cs 25*, Pf growth 48h 32%, NS1 inh 7% and Pf growth 96h 30%.
CN(CC(=O)Nc1ccc(F)cc1)C(=O)C1CC(=O)N(Cc2ccccc2)C1 (stereo unspecified) was read as Shiga inhibitor -6, Cycloheximide cs -3, Pf growth 48h 0%, NS1 inh 0% and Pf growth 96h 26%.
`CCN(CC)C(=O)c1nc[nH]c1C(=O)N1CCc2ccccc2C1` gave Pf growth 48h 4% and Pf growth 96h 28%.
`COc1ccccc1C(=O)C1CCCN(C(=O)CCC(=O)c2ccccc2)C1` (stereo unspecified) gave Shiga inhibitor 22, Cycloheximide cs 12*, Pf growth 48h 4%, NS1 inh -3% and Pf growth 96h inconclusive.
O=C1/C(=C/c2ccncc2)CCc2ccccc21 was read as Shiga inhibitor 56*, Cycloheximide cs 34*, Pf growth 48h inconclusive, NS1 inh -8% and Pf growth 96h 55%.
For COC(=O)c1cc(C#N)c(NCc2ccccc2)nc1C the results were Shiga inhibitor -10, Cycloheximide cs -2, Pf growth 48h 18% and NS1 inh -2%.
COc1ccc(C(=O)/C=C/C(=O)N(CC(=O)NC2CCCCC2)Cc2ccc(F)cc2)c(O)c1 was read as Shiga inhibitor -4, Cycloheximide cs -1, Pf growth 48h 9.3µM*, NS1 inh 3% and Pf growth 96h 2.3µM*.
`CCCCNC(=O)c1cc(-c2ccc(OC)cc2)on1` gave Shiga inhibitor 194*, Cycloheximide cs 52*, Pf growth 48h 130%, NS1 inh -5% and Pf growth 96h inconclusive.
`c1ccc(Cn2c(NCc3ccncc3)nc3ccccc32)cc1` gave Shiga inhibitor 52*, Cycloheximide cs 26*, Pf growth 48h 58%, NS1 inh 6% and Pf growth 96h 384%.
For COc1ccc(-n2c(Cc3cccn3C)nnc2SCC(=O)NCc2ccc(F)cc2)cc1 the results were Shiga inhibitor 17, Cycloheximide cs 4, Pf growth 48h 8.3µM*, NS1 inh 9% and Pf growth 96h -6%.
`Cc1ccc(N(CC(=O)O)S(C)(=O)=O)cc1` gave Shiga inhibitor -22, Cycloheximide cs -3, Pf growth 48h 0% and Pf growth 96h 9%.
`CCOC(=O)CNC(=O)c1sc2nc(C)cc(C)c2c1N` gave Shiga inhibitor 46, Cycloheximide cs 16, Pf growth 48h 30%, NS1 inh 7% and Pf growth 96h 19%[5.75 µM].
CCCCc1nc2cc(C(=O)N(C)C(C)c3ccccn3)ccc2o1 (stereo unspecified) was read as Shiga inhibitor 30*, Cycloheximide cs 23*, Pf growth 48h -3%, NS1 inh -5% and Pf growth 96h 22%.
`COc1cc(C(=O)N/N=C2\CCS(=O)(=O)c3ccc(F)cc32)cc(OC)c1OC` gave Shiga inhibitor 10, Cycloheximide cs -2, Pf growth 48h 13%, NS1 inh -6% and Pf growth 96h -4%.
For NS(=O)(=O)c1ccc(NC(=O)CSc2ccccc2)cc1 the results were Shiga inhibitor 41, Cycloheximide cs 20*, Pf growth 48h 40% and Pf growth 96h 133%.
Screening CSCCC(NC(=O)c1cccc([N+](=O)[O-])c1)c1nc2ccccc2[nH]1 (stereo unspecified) returned Shiga inhibitor -7, Cycloheximide cs -7, Pf growth 48h inconclusive, NS1 inh -19% and Pf growth 96h inconclusive.
Screening Nc1ccc(C(=O)c2cccs2)cc1[N+](=O)[O-] returned Shiga inhibitor 71*, Cycloheximide cs 28*, Pf growth 48h 52%, NS1 inh -5% and Pf growth 96h 35%.
For Cc1csc(C(C#N)C(=O)c2cc3ccccc3o2)n1 (stereo unspecified) the results were Shiga inhibitor 55*, Cycloheximide cs 25*, Pf growth 48h 100%, NS1 inh -63% and Pf growth 96h 20%.
`O=C(COC(=O)c1ccccc1C(=O)c1ccccc1)Nc1cccc([N+](=O)[O-])c1` gave Shiga inhibitor 30*, Cycloheximide cs 19*, Pf growth 48h 24%, NS1 inh inconclusive and Pf growth 96h 64%.
COc1ccc(NC(=O)C(CCCCNC(=O)OC(C)(C)C)NC(=O)OCc2ccccc2)cc1 (stereo unspecified) was read as Shiga inhibitor -2, Cycloheximide cs -3, Pf growth 48h inconclusive, NS1 inh -2% and Pf growth 96h 0.59µM*.
Screening CN(C)CCN(C(=O)/C=C/c1cccs1)c1nc2c(F)cc(F)cc2s1 returned Shiga inhibitor -8, Cycloheximide cs -5, Pf growth 48h 12µM*, NS1 inh 5% and Pf growth 96h inconclusive.
For COc1ccc(/C=N/Nc2ncc(C(F)(F)F)cc2Cl)cc1OC the results were Shiga inhibitor 20, Cycloheximide cs 5, Pf growth 48h 34%, NS1 inh 8% and Pf growth 96h 47%.
`O=C(CCN1C(=O)C2C3CCC(C3)C2C1=O)Nc1ccc(Br)cc1` (stereo unspecified) gave Shiga inhibitor -38, Cycloheximide cs 12*, Pf growth 48h 36%, NS1 inh -9% and Pf growth 96h 7%.
`Cc1ccc(-c2csc3ncnc(SCc4ccc(C(=O)O)cc4)c23)cc1` gave Shiga inhibitor 10, Cycloheximide cs 1, Pf growth 48h -1%, NS1 inh 10% and Pf growth 96h 18%.
Screening Cc1ccc(-c2nnc(SC(C)C(=O)NCC3CCCO3)nc2-c2ccc(C)cc2)cc1 (stereo unspecified) returned Pf growth 48h 13µM* and Pf growth 96h 9.3µM*.
